Inconclusive results are not listed. Calls of active or inactive are those of the source. The call rests on the fitted dose curve; in most records, active means well fitted curve in the direction sought with a large enough effect; inconclusive means small, poorly fitted or top-dose-only effect, or another doubt; inactive means no such curve, though single readings can be large; an effect the other way counts as inactive or inconclusive.

In assay [1] the target is Alpha-galactosidase A (Homo sapiens) (UniProt P06280). Put plainly: Counterscreen for Glucocerebrosidase Inhibitors: qHTS Assay for Human alpha-Galactosidase at pH 4.5 (AID 992). An outline of the steps:
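Quantitative HTS: compounds tested from 0.7 nM up to 77 uM against 2 nM enzyme with 80 uM 4-MU alpha-D-galactopyranoside. The 20 min room-temperature reaction is stopped with 1M NaOH/1M glycine, pH 10.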
On the technique in general: Counterscreens check selectivity or assay interference.

Assay [2] concerns the target alpha-glucosidase (Oryza sativa, rice) (UniProt Q653V4). Put plainly: Counterscreen for Glucocerebrosidase Inhibitors: qHTS Assay for Rice alpha-Glucosidase at pH 5.0 (AID 997). An outline of the steps:
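Rice alpha-glucosidase (4 nM final) with 400 uM 4-methylumbelliferyl-alpha-D-glucopyranoside in citrate buffer pH 5.0, 20 min at room temperature, stopped at pH 10; fluorescence 365/440 nm, compounds 0.7 nM–77 uM, AC50 from Hill fits.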

Assay [3] deals with DNA repair nuclease/redox regulator APEX1 (Homo sapiens) (UniProt P27695). Put plainly: qHTS Validation Assay for Inhibitors of the Human Apurinic/apyrimidinic Endonuclease 1 (APE1) (AID 1705;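 further: TAMRA fluorescence gain over two minutes as APE1 cuts a quenched THF abasic duplex; series mostly up to about 57 µM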). In short, it runs like this:
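Read-out: TAMRA fluorescence (525 nm ex, 598 nm em) from cleavage of a quenched THF abasic-site duplex, 50 nM final; activity taken as intensity change between third and first of three reads 60 s apart.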
In general terms: qHTS replaces the single test concentration by a dilution series.

The nature of assay [4]: qHTS for differential inhibitors of proliferation of Plasmodium falciparum line 7G8 (AID 1815).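 Further: parasite growth measured after three days of incubation.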 Further: potency means the concentration at half of the fitted maximal effect.
Assay [5] is described as follows: qHTS for differential inhibitors of proliferation of Plasmodium falciparum line GB4 (AID 1816).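 Further: parasite growth measured after 72 h incubation.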 Further: potency means the concentration at half of the fitted maximal effect. To be noted: Potency: Plasmodium falciparum GB4 proliferation inhibition.
Assay [6] in a line: qHTS for differential inhibitors of proliferation of Plasmodium falciparum line 3D7 (AID 1876). Further: potency means the concentration at half of the fitted maximal effect.
The nature of assay [7]: qHTS for differential inhibitors of proliferation of Plasmodium falciparum line D10 (AID 1877).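 Further: parasites grown with compound for 72 h before DNA staining.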 Further: potency means the concentration at half of the fitted maximal effect.
Assay [8] is described as follows: qHTS for differential inhibitors of proliferation of Plasmodium falciparum line Dd2 (AID 1882). Further: nearly all actives have a fitted effect of over 65% in size. Further: potency means the concentration at half of the fitted maximal effect. The following applies: Potency: Plasmodium falciparum Dd2 proliferation inhibition. In short, it runs like this: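 Dd2-infected erythrocytes (0.3% parasitemia, 2.5% hematocrit final) incubated with compound 72 h at 37 C, 5% CO2; lysed with saponin/Triton buffer containing SYBR Green I, incubated overnight in the dark, then read by fluorescence (485/535 nm). Normalized to 0.29 uM artemisinin and DMSO.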

The nature of assay [9]: qHTS for differential inhibitors of proliferation of Plasmodium falciparum line W2 (AID 1883).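 Further: parasites grown with compound for 72 h before lysis and staining.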 Further: potency means the concentration at half of the fitted maximal effect. The following applies: Potency: Plasmodium falciparum W2 proliferation inhibition.
Assay [10] can be described thus: Counterscreen for APE1 Inhibitors: Fluorescent Dye Displacement Validation Assay (AID 1707). An outline of the steps: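 Compounds are scored by their ability to displace Thiazole Orange (250 nM) from a 50 nM TAMRA-tagged duplex bearing a tetrahydrofuran abasic site. Buffer is 50 mM Tris-HCl pH7.5, 50mM NaCl, 2 mM MgCl2, 0.01% Tween-20.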
The target of assay [11] is Endonuclease 4 (Escherichia coli (strain K12)) (UniProt P0A6C1). Briefly: Counterscreen for APE1 Inhibitors: qHTS Validation Assay for Inhibitors of Endonuclease IV (AID 1708). An outline of the steps:
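E. coli EndoIV at 2 nM final, preincubated 15 min at room temperature with compound, then 50 nM TAMRA/BHQ-2 THF abasic-site duplex added. Buffer: 50 mM Tris-HCl pH 7.5, 50 mM NaCl, 2 mM MgCl2, 1 mM DTT, 0.01% Tween-20. Kinetic fluorescence increase, third minus first read.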

A short description of assay [12]: Cell Viability - LYMP2-014 (AID 983).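 Further: series mostly up to about 92 µM; cells exposed to compound for 24 h at 37 °C; nearly all actives have a fitted effect of over 50% in size.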 An outline of the steps:
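Luminescent ATP signal (CellTiter-Glo, 30 min at room temperature) serves as the viability read-out after 24 hr compound exposure at 37 C. Cells were seeded at 2500 per well and settled 5 hr beforehand.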

Assay [13] in a line: Cell Viability - LYMP2-016 (AID 984).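 Further: cells exposed to compound for 24 hours at 37 °C; nearly all actives have a fitted effect of over 55% in size.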 An outline of the steps: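 qHTS, 1536-well: 2500 LYMP2-016 cells/well, 5 hr 37 C, compound added, 24 hr 37 C, CellTiter-Glo 30 min RT, luminescence. Tetraoctylammonium bromide positive control. AC50 via Hill fit.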
Assay [14] in a line: Cell Viability - LYMP2-018 (AID 985). Further: nearly all actives have a fitted effect of over 50% in size. An outline of the steps:
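Luminescent ATP signal (CellTiter-Glo, read after 30 min at room temperature) reports viable cells after 24 hr compound treatment at 37 C. Concentration-response data were fitted to the standard Hill equation for AC50.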

Assay [15] can be described thus: Cell Viability - LYMP2-022 (AID 987). Further: nearly all actives have a fitted effect of over 55% in size. In short, it runs like this: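 qHTS: human lymphoblastoid cells 2500/well; 5 hr 37 C; cpd added; 24 hr 37 C; CellTiter-Glo, 30 min RT; luminescence. AC50 via Hill fit; tetraoctylammonium bromide positive ctrl.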
Assay [16] can be described thus: Cell Viability - LYMP2-026 (AID 989).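 Further: cells exposed to compound for 24 h at 37 °C; nearly all actives have a fitted effect of over 50% in size.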 An outline of the steps:
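Luminescent ATP signal (CellTiter-Glo, 30 min room temperature) measures viable lymphoblastoid cells after 24 hr compound treatment at 37 C. Decreased ATP reflects acute toxicity; AC50 values come from Hill-equation modeling.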

Assay [17] is described as follows: Cell Viability - LYMP1-002 - Assay at 24 hr (AID 993). An outline of the steps:
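Cells plated 2500/well, 5 hr 37 C; compounds added, 24 hr 37 C; CellTiter-Glo added, 30 min RT; luminescence read. Tetraoctylammonium bromide positive control. Hill-equation AC50.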

The nature of assay [18]: Cell Viability - LYMP1-002 - Assay at 40 hr (AID 994). Further: nearly all actives have a fitted effect of over 60% in size. An outline of the steps: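 Luminescent ATP signal served as the viability readout, with decreases taken as toxicity. Cells were treated with compounds across a concentration range for 40 hours at 37 C, and AC50 values came from standard Hill modeling.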

DNA repair nuclease/redox regulator APEX1 (Homo sapiens), sequence (P27695 whole entry, looked up): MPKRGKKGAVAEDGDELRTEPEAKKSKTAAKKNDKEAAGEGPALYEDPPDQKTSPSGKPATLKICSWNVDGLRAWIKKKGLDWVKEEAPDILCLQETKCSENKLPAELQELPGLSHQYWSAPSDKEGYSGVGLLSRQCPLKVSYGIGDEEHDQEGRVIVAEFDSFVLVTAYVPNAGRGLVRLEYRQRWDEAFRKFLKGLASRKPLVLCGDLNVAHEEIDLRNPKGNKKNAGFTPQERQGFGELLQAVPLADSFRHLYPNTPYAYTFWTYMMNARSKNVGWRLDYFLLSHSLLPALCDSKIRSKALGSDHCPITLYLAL
Alpha-galactosidase A (Homo sapiens), sequence (P06280 whole entry, looked up): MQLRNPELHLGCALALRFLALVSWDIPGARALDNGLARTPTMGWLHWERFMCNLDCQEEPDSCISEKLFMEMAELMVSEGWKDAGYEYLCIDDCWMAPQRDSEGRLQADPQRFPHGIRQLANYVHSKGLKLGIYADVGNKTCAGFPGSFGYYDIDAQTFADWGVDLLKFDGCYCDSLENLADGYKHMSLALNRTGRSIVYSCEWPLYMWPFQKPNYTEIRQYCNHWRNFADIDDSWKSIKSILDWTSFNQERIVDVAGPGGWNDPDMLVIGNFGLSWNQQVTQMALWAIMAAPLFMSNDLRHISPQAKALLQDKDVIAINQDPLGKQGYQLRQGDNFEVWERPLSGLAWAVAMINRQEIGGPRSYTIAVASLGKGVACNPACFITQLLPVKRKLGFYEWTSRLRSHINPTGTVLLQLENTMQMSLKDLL

Regarding `C[n+]1cc2c3c(ccc2c2ccc4cc5c(cc4c21)OCO5)OCO3`, the outcome in assay [1] and in [2] was inactive. In [3], the Potency entry is “inactive”. The Potency is 4.47 µM (active) in assay [4]; 2.82 µM (active) in [5]; 2.82 µM (active) in [6]; 3.55 µM (active) in assay [7]; 6.31 µM (active) in [8]; 2.51 µM (active) in assay [9].

Turning to `c1cc(CN2CCCCC2)cc(OCCCNc2nc3ccccc3s2)c1`, the result in assay [1], in assay [2] and in [10] was inactive. Also, in [3], the Potency result is “inactive”. In addition, the Potency was 7.08 µM (active) in assay [4]; 6.31 µM (active) in assay [5]; 2.51 µM (active) in assay [6]; 8.91 µM (active) in [7]; 7.08 µM (active) in assay [8]; 2.51 µM (active) in [9].

`C[C@]12CCC(=O)C=C1CC[C@@H]1[C@@H]2C(=O)C[C@@]2(C)[C@H]1CC[C@]2(O)C(=O)CO`: the call in assay [1] and in assay [2] was inactive. Moreover, the Potency result in [3], in assay [11], in assay [4], in [5], in assay [6] and in [7] was “inactive” throughout. Also, the Potency entry in assay [8] is “inactive”.

As to `CCc1cccc(N(C)C(N)=Nc2cccc3ccccc23)c1`, the result in assay [1], in assay [2] and in assay [10] was inactive. For the same compound, the Potency entry in [3] and in assay [11] was “inactive” in each case. In addition, the Potency was 3.16 µM (active) in [4]; 10 µM (active) in [5]; 12.6 µM (active) in assay [6]; 14.1 µM (active) in assay [7]; 0.631 µM (active) in assay [9].

`NC(=Nc1ccccc1)Nc1ccccc1`: the compound was classed as inactive in assay [12], in assay [13], in assay [16] and in assay [17]. Moreover, the Potency result in [14], in assay [15] and in [18] was “inactive” each time.

As for `Cc1ccc(Cl)c(Nc2ccccc2C(=O)O)c1Cl`, the result in [1], in assay [2] and in assay [10] was inactive. Also, the Potency result in [3], in assay [11], in assay [4], in assay [5], in assay [6] and in [7] was “inactive” in each case. In addition, the Potency result in assay [8] and in [9] was “inactive” throughout.

For `Cc1nnc(SCC2=C(C(=O)O)N3C(=O)[C@@H](NC(=O)Cn4cnnn4)[C@H]3SC2)s1`, the Potency result in assay [3], in [11], in [6], in assay [7] and in assay [8] was “inactive” throughout.

In the case of `C[N+](C)(C)CCOC(=O)CCC(=O)OCC[N+](C)(C)C`, the result in assay [1] and in assay [2] was inactive. Besides, the Potency entry in assay [3], in assay [11], in assay [4], in assay [5], in assay [6] and in assay [7] was “inactive” each time. The Potency result in [8] and in assay [9] was “inactive” in each case.

Turning to `O=C(CCCN1CCC(O)(c2cccc(C(F)(F)F)c2)CC1)c1ccc(F)cc1`, the outcome in assay [1], in assay [2] and in assay [10] was inactive. Moreover, the Potency result in assay [3] and in [11] was “inactive” each time. The Potency in assay [4] is 3.55 µM (active); in assay [5] it was 3.16 µM (active); in [6], 3.55 µM (active); in assay [7], 12.6 µM (active); in [8], 3.98 µM (active); in assay [9] it was 2.24 µM (active).

Source of the values: PubChem BioAssay (NCATS).
